Measurements taken from PubChem BioAssay (NCATS).
Values joined by “and” are separate entries in the source; they are usually repeats but may differ in a detail not shown here. Equal entries are not always repeated. Inconclusive results are not listed. A number with no mark means an inactive call. Active and inactive are the calls of the source. The call rests on the fitted dose curve.

Assays:
[1] = target: Bile acid receptor (Homo sapiens) (UniProt Q96RI1); experiment: qHTS assay for small molecule agonists of farnesoid X receptor signaling (AID 588527); conditions: HEK293T FXR-UAS-bla, beta-lactamase ratio, 16 h; activation: hits give high values;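 further: series mostly up to about 77 µM; 0% = vehicle basal and 100% = reference agonist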
Sequence of Bile acid receptor (Homo sapiens) (Q96RI1 whole entry, looked up): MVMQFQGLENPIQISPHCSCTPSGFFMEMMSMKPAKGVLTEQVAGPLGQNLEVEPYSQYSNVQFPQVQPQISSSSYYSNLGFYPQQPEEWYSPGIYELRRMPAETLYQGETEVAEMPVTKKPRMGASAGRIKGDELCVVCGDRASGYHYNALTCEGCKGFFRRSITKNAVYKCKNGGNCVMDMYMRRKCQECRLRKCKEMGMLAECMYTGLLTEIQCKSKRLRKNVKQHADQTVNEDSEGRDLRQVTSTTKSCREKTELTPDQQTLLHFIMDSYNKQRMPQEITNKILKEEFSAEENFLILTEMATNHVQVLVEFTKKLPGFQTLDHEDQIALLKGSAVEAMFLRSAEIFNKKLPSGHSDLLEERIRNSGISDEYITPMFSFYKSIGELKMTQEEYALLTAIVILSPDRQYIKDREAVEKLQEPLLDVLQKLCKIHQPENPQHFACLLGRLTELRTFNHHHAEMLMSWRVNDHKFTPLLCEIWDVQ
In short: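 Quantitative HTS used FXR-UAS-bla HEK293T cells with 16 h compound incubation at 37 C. EC50 values came from concentration-response curves normalized to chenodeoxycholic acid.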

[2] = target: Peroxisome proliferator-activated receptor delta (Homo sapiens) (UniProt Q03181); experiment: qHTS assay for small molecule agonists of peroxisome proliferator-activated receptor delta signaling (AID 588534);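 further: 0% = DMSO basal wells and 100% = positive control agonist at 10 µM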
Sequence of Peroxisome proliferator-activated receptor delta (Homo sapiens) (Q03181 whole entry, looked up): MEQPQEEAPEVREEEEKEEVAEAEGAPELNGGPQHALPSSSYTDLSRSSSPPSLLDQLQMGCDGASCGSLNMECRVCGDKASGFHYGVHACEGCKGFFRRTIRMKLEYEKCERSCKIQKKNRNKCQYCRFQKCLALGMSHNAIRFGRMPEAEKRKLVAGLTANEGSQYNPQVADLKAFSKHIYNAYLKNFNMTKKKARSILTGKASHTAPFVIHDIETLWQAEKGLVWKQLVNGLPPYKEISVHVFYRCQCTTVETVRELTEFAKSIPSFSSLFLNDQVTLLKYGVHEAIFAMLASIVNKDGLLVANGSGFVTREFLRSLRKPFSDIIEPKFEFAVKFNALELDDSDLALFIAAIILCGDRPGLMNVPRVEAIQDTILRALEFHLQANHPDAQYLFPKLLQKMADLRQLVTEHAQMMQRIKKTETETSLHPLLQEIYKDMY
In short: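 Titration series tested in agonist mode on beta-lactamase reporter cells; 18 hrs at 37 C after a 5 hr pre-incubation. Readout: CCF4 fluorescence, 2 hrs RT. Hill equation gives EC50 and maximal response.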

| SMILES | activation [1] | outcome [2] |
| --- | --- | --- |
| CC(C)(C)c1ccc(C(=O)O)cc1 | -9.49% | inactive |
| CNc1nc(=O)n(C2CCC(O)CC2)c(=O)n1C (stereo unspecified) | 2.07% | inactive |
| O=C(O)CCCCCCCCCCC(=O)O | -2.26% | inactive |
| O=C(O)c1ccc([N+](=O)[O-])cc1 | -2.8% and 1.45% | inactive |
| c1ccc2[nH]cnc2c1 | -1.83% | inactive |
| Cc1cc(C)cc([N+](=O)[O-])c1 | -0.797% | inactive |
| O=C1OC(O)C(C(Cl)Cl)=C1Cl (stereo unspecified) | 16.6% | inactive |
| Nc1cc(Cl)c(N)c(Cl)c1 | -3.48% | inactive |
| C=CC(=O)OCCCC | -3.45% | inactive |
| CC(=O)OC(C)C | -1.76% | inactive |
| NCCCCCCCCCCCC(=O)O | 0.942% | inactive |
| CC(C)Cc1c(C(=O)O)c(C(F)F)nc(C(F)(F)F)c1C1=NCCS1 | 0.784% | inactive |
| CN=C(N)NCC1CCOC1 (stereo unspecified) | -3.33% and 1.46% | inactive |
| O=C(O)c1ccc(CO)o1 | 0.258% | inactive |
| CC(=O)OC1CC(C)OC(C)O1 (stereo unspecified) | -3.17% and -0.0131% | inactive |
| CCCCCCCCCCCCCCCCCC(=O)OC[C@@H](O)[C@H]1OC[C@H](O)[C@H]1O | 5.18% | inactive |
| Clc1ccc(Cl)c(Cl)c1Cl | 1.31% and 2.13% | inactive |
| Cc1ccc(C)c(O)c1 | 2.07% | inactive |
| Nc1cccc2c(=O)[nH][nH]c(=O)c12 | 1.93% | inactive |
| CC(COCC(C)OC(=O)c1ccccc1)OC(=O)c1ccccc1 (stereo unspecified) | 3.09% | inactive |
| Cn1sccc1=O | 1.01% | inactive |
| C=Cc1ccc(C=C)cc1 | -3.75% | inactive |
| Cc1cc(C)cc(N)c1 | -1.69% | inactive |
| c1ccc(Oc2ccccc2)cc1 | -0.867% | inactive |
| OCl | 1.09% | inactive |
| O=[N+]([O-])c1cc(Cl)c(Cl)c(Cl)c1Cl | -3.36% | inactive |
| N[C@@H](Cc1ccccc1)C(=O)O | 1.47% | inactive |

| SMILES | activation [1] | outcome [2] |
| --- | --- | --- |
| CNC(=O)c1ccccc1 | 3.12% | inactive |
| CCC(O)C(C)(C)C (stereo unspecified) | 0.367% | inactive |
| C=C[Si](OCCOC)(OCCOC)OCCOC | -1.57% | inactive |
| N#CC1(O)CCCCC1 | -2.07% | inactive |
| CC(C)O.CC(C)O.CC(C)O.CC(C)O.[Ti] | -5.62% | inactive |
| O=C(O)c1c(Cl)cccc1Cl | 2.87% | inactive |
| CCN(Cc1cccc(S(=O)(=O)O)c1)c1ccc(C(=C2C=CC(=[N+](CC)Cc3cccc(S(=O)(=O)O)c3)C=C2)c2ccccc2S(=O)(=O)[O-])cc1 | -1.6% | inactive |
| O=C(O)CN(CCO)CCN(CC(=O)O)CC(=O)O | -2.73% | inactive |
| CC(C)=CCC/C(C)=C\CO | -0.74% | inactive |
| CCCCCCCC/C=C\CCCCCCCC(=O)N(CCO)CCO | 0.527% | inactive |
| O=C(O)C(c1ccc(Cl)cc1)c1ccc(Cl)cc1 | -2.74% | inactive |
| CC(=O)Nc1ccc(N)cc1 | 1.67% | inactive |
| CCC1CO1 (stereo unspecified) | -1.53% | inactive |
| CC(C)CCCCCCc1ccc(O)cc1 | 6.07% | inactive |
| CC(C)CCOC(=O)/C=C/c1ccccc1 | -2.58% | inactive |
| O=C1OC(=O)c2ccccc21 | 1.95% | inactive |
| C#CCOC(=O)[C@@H](C)Oc1ccc(Oc2ncc(Cl)cc2F)cc1 | -1.83% | inactive |
| IC(I)I | 0.284% and 0.834% | inactive |
| CC1COCc2cc3c(cc21)C(C)(C)C(C)C3(C)C (stereo unspecified) | 0.585% | inactive |
| Nc1ccc(N)c2c1C(=O)c1c(N)ccc(N)c1C2=O | -0.332% | inactive |
| Cc1ccc(Cl)cc1N | -2.98% | inactive |
| CCCCOCCO | -0.315% and -0.896% and 3.38% | inactive |
| Cc1ccc(C)cc1 | -1.18% | inactive |
| O=[N+]([O-])c1ccc(CCO)cc1 | -0.12% | inactive |
| Cc1ccc(C#N)cc1 | -2.61% | inactive |
| Nc1nc(-c2ccccc2)cs1 | 2.42% | inactive |
